According to PubChem BioAssay (NCI):
This is part of a sample that, as a whole, favours compounds with a hit. Of some 83,000 tested, about 20% had one in any assay.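 Single-dose data. Exposure time 48 hours. Values below 10 considered active.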 A number with no mark means an inactive call. Active and inactive are the calls of the source.

Columns and labels:
Experiment in all cases: NCI-60 one-dose screen, 48 h (100 = growth as untreated, 0 = no growth, -100 = all killed)
Details in all cases: 10 µM unless noted
[1] = tested on: NCI-H23 lung
[2] = tested on: NCI-H226 lung
[3] = tested on: NCI-H322M lung
[4] = tested on: HOP-62 NSCLC
[5] = tested on: NCI-H460 lung
[6] = tested on: NCI-H522 lung
[7] = tested on: A549/ATCC NSCLC
[8] = tested on: 786-0 renal
[9] = tested on: COLO 205 colon
[10] = tested on: DU-145 prostate
[11] = tested on: K-562 leukemia
[12] = tested on: MALME-3M melanoma
[13] = tested on: MDA-MB-231 breast
[14] = tested on: RXF 393 renal
[15] = tested on: SF-268 CNS
[16] = tested on: SF-295 CNS
[17] = tested on: SF-539 CNS
[18] = tested on: UACC-257 melanoma
[19] = tested on: M14 melanoma
[20] = tested on: HCT-15 colon

Compound | growth [1] | growth [2] | growth [3] [%] | growth [4] [%] | growth [5] | growth [6] | growth [7] | growth [8] | growth [9] | growth [10] [%] | growth [11] | growth [12] | growth [13] | growth [14] | growth [15] | growth [16] | growth [17] | growth [18] | growth [19] | growth [20]
CCCc1nn(C)c2c(=O)[nH]c(-c3cc(S(=O)(=O)N4CCN(C)CC4)ccc3OCC)nc12 | 99% | 102% | 101 | 104 | 114% | 88.9% | 96.2% | 98.5% | 99.8% | 113 | 97.9% | 102% | 90.5% | 120% | 119% | 93% | 111% | 97.9% | 102% | –
O=C(CCc1nnc(SCc2ccccc2)s1)c1nc2ccccc2[nH]1 | 96.4% | 102% | 92.9 | 105 | 105% | 84.4% | 86.3% | 91.2% | 117% | 107 | 80.2% | 83.8% | 77.9% | 108% | 100% | 92.1% | 109% | 111% | 108% | –
O=C1/C(=C/c2ccc([N+](=O)[O-])o2)Oc2ccc(Cl)cc21 | 21.3% | -7.54% (active) | 79 | 74.5 | 75.4% | -84.4% (active) | 92.4% | -53.7% (active) | -57.8% (active) | 35.7 | -30.1% (active) | -45.6% (active) | -61.9% (active) | -72.2% (active) | -52% (active) | 103% | -25.6% (active) | -2.07% (active) | -18.8% (active) | –
CCC1=C(c2ccc(OC)cc2)C(C)(C)Oc2cc(O)c(CN3CCCC3)cc21 | 68.1% | 97.6% | 92 | 71.4 | 86.6% | 41.5% | 85.1% | 59% | 65.9% | 93.8 | 19.7% | 77.2% | 95.8% | 79.9% | 88.4% | 51% | 76.8% | 72% | 62.1% | 82.2%
CCCCSc1cc(C)nc(N)n1 | 95.9% | 98.6% | 97.1 | 91.5 | 103% | 94.9% | 97.8% | 95.6% | 112% | 105 | 94.8% | 96.4% | 104% | 105% | 98.8% | 102% | 95.7% | 109% | 99.2% | –
NCCCc1nnc(CCC(=O)c2nc3ccccc3[nH]2)o1 | 98.3% | 108% | 97.3 | 112 | 115% | 103% | 106% | 103% | 111% | 115 | 98.5% | 82.2% | 89.8% | 116% | 115% | 98.4% | 101% | 113% | 109% | 90%
Cc1c(NCc2nnc3n(Cc4ccccc4)c(=O)c4c5c(sc4n23)CCCC5)c(=O)n(-c2ccccc2)n1C | 92.4% | 94.8% | 92.2 | 105 | 98.9% | 71.3% | 66.7% | 72.3% | 101% | 75.6 | 53.5% | 113% | 96.5% | 84.5% | 74.1% | 67.2% | 103% | 80.9% | 83.2% | 94.6%
COc1ccc(OC)c(/C=C/c2nc(=S)n(-c3ccc(Cl)cc3)[nH]2)c1 | 48.7% | 73.3% | 100 | 69.7 | 38.9% | 82.1% | 66.3% | 58.9% | 104% | 87.6 | 22.4% | 29.8% | 87.2% | 51.9% | 73.7% | 31.2% | 39.5% | 77.6% | 31% | 41.2%
COc1ccc(Cn2c(NCCCN(C)C)nc(=O)n(Cc3ccc(F)cc3)c2=O)cc1 | 103% | 90.7% | 83 | 93.5 | 108% | 95% | 110% | 89.3% | 94.8% | 99.4 | 87.9% | 87.9% | 81.4% | 83.7% | 83.7% | 96.2% | 108% | 92.4% | 97.9% | 107%
O=C1N(C2CCCCC2)C(=O)N1C1CCCCC1 | 45.1% | 46% | 35.2 | 57.5 | 39% | 17.3% | 34.5% | 53.5% | 62% | 38.7 | 55.3% | -16.9% (active) | 64.3% | 43.2% | 65.3% | -27.9% (active) | 26.5% | 22.8% | 30.4% | 52.7%
COc1ccc2c(c1)C(=O)c1c-2c(OCCN(C)C)nc2cc(OC)ccc12 | -57.2% (active) | -25.7% (active) | 19.7 | 14.9 | -70.7% (active) | -22.1% (active) | -43.6% (active) | 36.1% | 2.84% (active) | 29 | -47.7% (active) | -39.9% (active) | 1.22% (active) | -8.64% (active) | 35.7% | 31.8% | 15% | 20.5% | 11.6% | -63.4% (active)
O=C1NCN(c2ccccc2)C12CCN(CCCC(c1ccc(F)cc1)c1ccc(F)cc1)CC2 | 72.9% | 94.1% | 60.4 | 82.9 | 37.3% | 61.2% | 57.8% | 49.2% | 27.1% | 76 | 6.41% (active) | 39.9% | 78% | 39.9% | 71.4% | 17.1% | 50.9% | -15.8% (active) | 9.99% (active) | 49.6%
Cc1c(N(C)CS(=O)(=O)O)c(=O)n(-c2ccccc2)n1C | 109% | 102% | 96.9 | 92.7 | 121% | 89.8% | 97.1% | 91.5% | 115% | 112 | 102% | 94.1% | 107% | 115% | 115% | 98.9% | 106% | 108% | 103% | 103%
C=CC1=C(C(=O)O)N2C(=O)[C@@H](NC(=O)/C(=N\O)c3csc(N)n3)[C@H]2SC1 (stereo in doubt) | 96% | 101% | 109 | 105 | 105% | 106% | 99.4% | 105% | 103% | 113 | 104% | 111% | 105% | 117% | 108% | 104% | 95.2% | 96.3% | 114% | 105%
O=C(Nc1ccc(Cl)cc1)Nc1ccc(Nc2nncc3ccccc23)cc1 | 12.5% | 33.3% | 64.3 | 38.7 | 9.89% (active) | 11.9% | 20.1% | 50.4% | 18.6% | 33.7 | 9.49% (active) | 38.5% | 36.6% | 65.7% | 42.4% | 17.8% | 33% | 15.3% | 19.3% | 18.3%
CCCCCCCCCCSc1ncnc2nc[nH]c12 | 36.8% | 67.4% | 88.5 | 86.3 | 65.8% | 57.1% | 58.5% | 71.3% | 113% | 75 | 48.5% | 102% | 75.3% | 89.5% | 83.7% | 68.7% | 86.8% | 48.5% | 94% | 82.4%
